BAZ2B block – BAZ2B (human) inhibition; Q9UIF8; AlphaScreen BAZ2B-H3K14Ac peptide displacement; Potency, µM (top dose mostly 114 µM), without a hit: at the highest dose activity change, negative = inhibition, usual class: inhibitors; 4.4% of 360,000 active; AID 504333; note: % is set by controls: 0 for no effect and ±100 for the full control effect; nearly all actives have a fitted effect of over 60% in size
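Inhibition is scored as reduced AlphaScreen emission. The BAZ2B/b-H3(5-23)K14Ac complex (50 nM each) in PBS pH 7.4, 0.01% Tween-20 meets compound (up to 110 uM) for 30 min at RT before bead addition.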
Sfp inh – inhibitors of Bacillus subtilis Sfp phosphopantetheinyl transferase; Q9F4F7; Biochemical Sfp PPTase activity, qHTS; Potency, µM, for the others: largest response in the series, negative = inhibition, hits mostly inhibitors; 3.5% of 310,000 active; AID 1490;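 note: the enzyme is Sfp with the accession as filed and its product quenches rhodamine fluorescence; 0% = enzyme reaction without inhibitor and -100% = no enzyme wells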
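Compounds were incubated with enzyme (final 15 nM) for 15 min at room temperature before substrate addition started the reaction. Fluorescence at 525 nm excitation, 598 nm emission was recorded immediately and after 30 minutes.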
HP1b binding inh – HP1-beta chromodomain-methylated histone interaction inhibition. P83916. AlphaScreen HP1-beta / biotin-H3K9me3 peptide binding. Potency, µM (series often up to 114 µM), inactives show at the top dose activity change, negative = inhibition, actives largely listed as inhibitors. 0.56% of 390,000 active. AID 540317; note: nearly all actives have a fitted effect of over 70% in size
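Compound inhibition of the preformed complex between 50 nM HP1-beta and 50 nM biotinylated H3K9me3 peptide was read by AlphaScreen. Buffer was PBS pH 7.4 with 0.01% Tween-20. Incubations ran 30 min at room temperature, with 10 ug/mL donor/acceptor beads.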
12-LOX inh – inhibitors of human 12S-lipoxygenase ALOX12. P18054. purified 12hLO, xylenol orange hydroperoxide absorbance. Potency, µM (series often up to 108 µM), without a hit: at the top dose activity change, negative = inhibition, most hits filed as inhibitors. 1.1% of 580,000 active. AID 1671190; note: % is set by controls: 0 for no effect and ±100 for the full control effect
Target sequence (P18054 whole entry, looked up): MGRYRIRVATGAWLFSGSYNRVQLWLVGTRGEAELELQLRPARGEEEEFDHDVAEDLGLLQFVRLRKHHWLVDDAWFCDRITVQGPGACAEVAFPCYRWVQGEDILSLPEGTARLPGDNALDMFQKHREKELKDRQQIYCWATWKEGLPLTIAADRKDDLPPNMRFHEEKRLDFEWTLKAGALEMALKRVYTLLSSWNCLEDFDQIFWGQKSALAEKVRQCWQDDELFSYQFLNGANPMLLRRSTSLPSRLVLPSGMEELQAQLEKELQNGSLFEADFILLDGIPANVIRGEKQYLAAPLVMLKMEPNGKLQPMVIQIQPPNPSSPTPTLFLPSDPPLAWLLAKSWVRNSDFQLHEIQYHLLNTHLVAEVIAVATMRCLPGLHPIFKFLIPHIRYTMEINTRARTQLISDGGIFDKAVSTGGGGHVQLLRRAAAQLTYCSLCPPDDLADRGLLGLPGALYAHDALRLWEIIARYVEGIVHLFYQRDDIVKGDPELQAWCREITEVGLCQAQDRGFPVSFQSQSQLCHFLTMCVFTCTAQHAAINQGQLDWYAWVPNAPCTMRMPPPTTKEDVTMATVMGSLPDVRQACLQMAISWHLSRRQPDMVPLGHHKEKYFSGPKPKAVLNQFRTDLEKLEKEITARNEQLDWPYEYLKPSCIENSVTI
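Purified human 12hLO at 150 nM in 25 mM Hepes, 0.01% Triton X-100, pH 7.0, preincubated 15 min at room temperature with compound. Reaction started with 40 uM arachidonic acid, 30 min at room temperature. Hydroperoxide measured by Fe-xylenol orange, 573/405 nm absorbance ratio.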
JMJD2A Tudor inh – JMJD2A Tudor domain (human) inhibition. AlphaScreen JMJD2A-Tudor / H3K4me3 peptide binding. Potency, µM (titrated, usually from 114 µM), for inactives: at the top dose activity change, negative = inhibition, most hits filed as inhibitors. O75164. 4.4% of 390,000 active; note: % is set by controls: 0 for no effect and ±100 for the full control effect; nearly all actives have a fitted effect of over 50% in size
G9a block – G9a (human) methyltransferase inhibition; G9a H3K9 monomethylation, AlphaScreen, 2 h; Potency, µM (titrated, usually from 102 µM), for the others: top-dose activity, negative = inhibition, actives largely listed as inhibitors; 8.8% of 350,000 active; note: % is set by controls: 0 for no effect and ±100 for the full control effect; nearly all actives have a fitted effect of over 75% in size
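AlphaScreen read-out: biotin-H3K9 peptide (500 nM) methylation by 20 nM enzyme with 20 uM SAM, 2 h at room temperature after 15 min compound preincubation; anti-monomethyl H3K9 antibody plus donor/acceptor beads, 10 min dark.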
The depositor's hits bear a star; ? = inconclusive; · = no result given; ! = a repeat was not active; [ ] = another dose, or the depositor's remark. Most compounds without a hit are left out; they make up all but 8.7% or so of the library. Calls come from the whole dose curve; as a rule, active = well fitted curve in the direction sought with a large enough effect; inconclusive = small, poorly fitted or top-dose-only effect, or another doubt; inactive = no such curve, though single readings can be large; an effect the other way counts as inactive or inconclusive. Potency is the fitted concentration of half-maximal effect.

SMILES | BAZ2B block | Sfp inh | HP1b binding inh | 12-LOX inh | JMJD2A Tudor inh | G9a block
O=C(O)CCc1ccc(-c2cccs2)n1NC(=O)c1ccc(Cl)cc1Cl | -37% | -7% | -2% | ? | -30% | 56µM*
O=C(COc1ncnc2ccc(Br)cc12)Nc1ccc(N2CCOCC2)cc1 | -1% | -8% | 9% | -15% | -14% | 17%
CC(=O)NCCC12CC3CC(CC(C3)C1)C2 | · | · | · | -28% | · | ·
COC(=O)CN1C(=O)[C@H]2[C@@H](c3ccc(C)o3)N3C(=O)CN(Cc4ccccc4)C(=O)[C@@]3(C)[C@H]2C1=O | -22% | 45µM* | 37% | -1% | -22% | 45µM*
CC(C)C(=O)N(c1cc2sc(=O)oc2c2ccccc12)S(=O)(=O)c1cccs1 | 50µM* | 10µM* | -2% | ? | ? | 1.8µM*
CCNC(=O)/N=C1/NC(=O)C(C(C)C)O1 (stereo unspecified) | -29% | -27% | 0% | ? | 7.9µM* | ?
CCCCS(=O)CC(COc1ccc(Cl)cc1)OC(=O)c1ccccc1 (stereo unspecified) | 26% | -25% | 89% | ? | 33% | 50µM*
O=C(c1ccccc1)N1CCCC(c2ccc(Cl)cc2)=N1 | 16% | 79µM* | 41% | 10% | 14% | -1%[2.33 µM]
Cc1nnc(SCC(=O)c2ccc([N+](=O)[O-])cc2)s1 | -17% | 50µM* | 20% | -4% | -33% | -18%[59 µM]
Cc1ccc(N=C2NC(=O)/C(=C\c3ccco3)S2)cc1 | 40µM* | -20% | -21% | ? | ? | ?
CCOc1ccccc1NC(=O)C(=O)/C=C(\O)c1cc(OC)ccc1OC | 9% | -14% | -15% | -7% | 20µM* | ?
COc1ccc2ccccc2c1CNC1CCN(c2ccc(C(=O)N3CCOCC3)cc2)CC1 | · | · | · | 16% | · | ·
S=C(Nc1ccc(Nc2ccccc2)cc1)Nc1ccccn1 | 16µM* | 12% | ? | 5.6µM* | 20µM* | 10µM*
CC(=O)C1=C(O)C(=O)N(c2ccc(Br)cn2)C1c1ccc(Br)cc1 (stereo unspecified) | ? | ? | -13% | 0% | 22µM* | 56µM*
Cc1ncoc1C(=O)NCc1cc(Cl)cc2c(C)c(-c3ccccc3)[nH]c12 | · | · | · | 27% | · | ·
Oc1ccccc1Nc1nc(NCc2ccccc2)c2ccccc2n1 | 25µM* | 28µM* | -34% | ? | ? | ·
CC(C)(C)C1CCC2(CC1)NC(=O)N(CC(=O)NCc1ccc3c(c1)OCO3)C2=O (stereo unspecified) | · | · | · | -1% | · | ·
CCc1ccc(S(=O)(=O)N2CCN(C(=O)Nc3ccccc3Br)CC2)cc1 | · | · | · | -13% | · | ·
CCN1CCN(C(=O)c2ccc(-c3nc4ccccc4s3)s2)CC1 | 1% | 1% | 13% | -9% | -12% | -43%
COc1ccc(C(=O)Nc2ccc3c(c2)nc(CN2CCCCCC2)n3C)cc1OC | · | · | · | 71% | · | ·
CCNC(=O)N(C1CC1)C1CCOC2(CCN(C(=O)c3ocnc3C)CC2)C1 (stereo unspecified) | · | · | · | 17% | · | ·
NC(=O)c1c(NC(=O)CN2CCCC2)sc2c1CCCC2 | 0% | -12% | -1% | 97% | 18µM* | 30%[12.7 µM]
COc1ccc(-c2csc(NC(=O)c3ccccc3NS(=O)(=O)c3ccc(C)cc3)n2)cc1 | 35µM* | 5% | ? | ? | ? | ?
COc1ccc2oc(C(=O)OCC(=O)N3CCN(S(=O)(=O)c4ccccc4)CC3)c(C)c2c1 | 7% | · | 20% | -11% | -18% | 50µM*
O=S(=O)(c1ccc2nc(Nc3ccccc3)ccc2c1)N1CCCCC1 | 40µM* | 50µM* | 24% | ? | 28µM* | ·
Cc1ccc(-c2cc(-c3ccc(C)cc3)[nH]n2)cc1 | · | · | · | 1% | · | ·
C=CCNC(=O)NC(=O)Cn1ccnc1 | · | · | · | -28% | · | ·
CN1c2cc(C(=O)Nc3ccc(OC(F)(F)F)cc3)ccc2C(=O)N2CCCC21 (stereo unspecified) | · | · | · | -9% | · | ·
Cc1nc(NCCc2ccc3c(c2)OCO3)c2c3c(sc2n1)CCC3 | · | · | · | -10% | · | ·

From PubChem BioAssay
